Hit rate of the full screen: of about 31,000 sequences, about 1,400 (4.5%) were called active. The entries come from a sample that favours actives as a whole. Unmarked numbers belong to inactive results.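 How the source made its calls: active means median seed-adjusted z-score above 1 or below -1; inactive means the rest.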

Results on 69 sequences are retold here after PubChem BioAssay AID1347426 (Functional Genomics Laboratory (NCATS/FGL), 2020).

A short description of the assay: Novel Modifiers of Survival Motor Neuron (SMN) Protein: Gene Identification via Genome-wide siRNA Screen.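 Further: luminescence tracks full-length SMN protein made from the SMN2 reporter.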 Conditions: HEK293T SMN2-luciferase reporter, siRNA knockdown, 72 h; actives lie on both sides. In outline:
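Genome-wide siRNA screen (10418 genes, 3 siRNAs each, 1 pmol per well) by reverse transfection in HEK293T cells stably carrying an SMN2-luciferase reporter; luminescence after 72 hours, normalized to negative-control siRNA, log10-transformed, MAD-scored.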
As for CAGCUGUUCUCAUAUGCUATT against ATP5G3, the median seed-adjusted z-score is 0. Take CACCCUGCAGGUUCCCAUATT against HSD17B14: the median seed-adjusted z-score is 0.386. Consider GGAGUGUGCUGAAGACCUATT against GFER, for which the median seed-adjusted z-score was 0.402. UGACAUCCGUGACCUCUAATT against LHX9: the median seed-adjusted z-score is 0.157. Take GCAAUGCCCUUUUCACCGATT against SERPINA5: the median seed-adjusted z-score was -1.01 (active).

On to GCAGCAUGCUACAACCAAATT against RNF25, for which the median seed-adjusted z-score was -0.0826. Consider CAACCACACUAACGAGAUUTT against GLRX, for which the median seed-adjusted z-score was -0.0561. With CGAUUUGAAGGUCCAUAUATT against DNAJC2 the figure was -0.0357; with CGCAAAAGGCUACCACGAATT against CD300LF, -0.264.

Turning to CGAACACCGGUGAGGUAUATT against SNRPD3, the median seed-adjusted z-score is -2.69 (active).

Take CACCAGACAUCAAAAUCAATT against ATF7: the median seed-adjusted z-score was 0.903. To CCAAAGUGGGUGUCAACGATT against BGN belongs 0.376; to CCCAAUCAGUAAGAACCAATT against CEACAM1, -0.211.

On to CCUCCGAAUUCUCAACAUATT against CSNK1E, for which the median seed-adjusted z-score is -0.796. With GCAUUGGUAAAAUUGCUAATT against AVIL the figure was -0.127. With GCUCGGUCUGGUGAACUAATT against KLF3 the figure was 0.628. To CGAGUAUACAGUAUACAGATT against CHAF1B belongs 0.634; to AGAUGUACCUGUUCGUGUATT against DNASE1L2, -0.228; to CAACUUUCAGAUCAGUGAATT against ARD1A, -1.05 (active). GCACUGGACCAAUACAAGUTT against GPR84: the median seed-adjusted z-score was 0.285. With CUUUGGAACAAAUACCGAATT against NXN the figure was 0.175; with GGCCCUUCAUCGAUAGCUATT against APEX2, -0.347; with GGUCAUGCAGAUUAUGUUATT against TUFM, 1.07 (active).

With UGGUCCGACUGGUACGACATT against TAC1, the median seed-adjusted z-score was 0.0499. To GGACUUUGACAAGAACAGUTT against CYP1A2 belongs 0; to CCGCGAAUCCAUGACAAUATT against UGCG, 0.492. With GCAUUUACACUGUAUAUUATT against POU4F2, the median seed-adjusted z-score was 1.46 (active). With CAGGUACCGUCAUCACAUUTT against PCDHA7 the figure was 0.552. On to GAUACGCCCUUAUAAUGCATT against ZBTB11, for which the median seed-adjusted z-score was -0.105. For CAUGCGGUCUUAGAAAUGATT against HNRPUL1, the median seed-adjusted z-score is -0.047.

Regarding CGAUCAAUGUUAGAAGUUATT against ACTR2, the median seed-adjusted z-score is 0.548. With GCUUGACUUCAAAACUAAATT against SERPIND1 the figure was 0.133; with GGCUCCUCCUUGUACUCAATT against FOXO3, -0.712; with CGAUUACGCUUCAGAGAUATT against PTP4A2, -1.45 (active). Regarding CGAGUGCACUGCUGCCUAUTT against 5-Sep, the median seed-adjusted z-score was -0.0749. Take GCAGUACUCUGCUACCUGATT against IL22RA1: the median seed-adjusted z-score is -1.14 (active).

Turning to GCAGCUUUAACCAUUAAAATT against LTB4R, the median seed-adjusted z-score was 0.498. In the case of GCAGAGUCAUGACCAGGGATT against CHST6, the median seed-adjusted z-score is 0.372. Turning to GGAGUGCCCACAGUCAGAATT against SMUG1, the median seed-adjusted z-score is -1.38 (active). Turning to CGACGAUUCGUGCUUAAUATT against MYO5C, the median seed-adjusted z-score is 0. For the sequence GGUGAAAGGUCAGAUCUAATT against ZNF436, the median seed-adjusted z-score was 0.00767.

In the case of ACUUUGCAAUCGCUCAAAATT against NPTX1, the median seed-adjusted z-score is -0.117.

With GCAGGAUGCUGUCAACAUATT against PSMD4, the median seed-adjusted z-score is 1.46 (active).

For the sequence CAGUCGUCAUAAUACUGCATT against SMC4, the median seed-adjusted z-score is 0.646. To GCAUCUACGAGUUCAUCAUTT against FOXG1 belongs 0.749; to GAGAAACCUUUAUUCGAUATT against GLULD1, -0.332; to CAACCUUUCUUGUUAGUAATT against DHRS7, 0.255. For GGACCACGAUGAUCAUUGATT against CRMP1, the median seed-adjusted z-score is -0.354.

For the sequence GACUGUGAGACUUACCAUATT against MED20, the median seed-adjusted z-score is -1.66 (active).

GUACCGAGAGAAUAACAAATT against SYP: the median seed-adjusted z-score is -0.0289. To GCGCAUCUAUCAACCCAAUTT against MLNR belongs -0.038; to GCCUUAAGAUCUCGGCGUATT against PTPRK, 0; to ACAAGACUUAUGCAAGAUATT against XRCC6BP1, 0.128. As to GGCCUUACGGGUGUAGUAATT against ZNF419, the median seed-adjusted z-score is 0.0405. With GCCUAGAUGAGCGAAUUUATT against LSM3 the figure was -1.36 (active); with GAGAAACUAGAAUACAGAATT against ADPRH, -0.406; with AGGGCUUGUUUGACAACUUTT against CHTF18, 0.371. With GCACUAUAUGAAUACGCAATT against AUP1 the figure was 0.305.

As to GAACAGUGUUUGUCAGCAUTT against ASAH2, the median seed-adjusted z-score was 0.615. To GGAAGAAUUUCAGUCAGAATT against ZNF436 belongs 0.00767; to GGGCAGUUCUUGCAACCAUTT against ALDH1A2, 0.564.

Regarding CAAUCGAACGUAAACAACATT against ADD3, the median seed-adjusted z-score was 0.0741. GCAAUUCCAUGAUAAGGAATT against MMP20: the median seed-adjusted z-score is 0.0623. As to CUACUGUUCUUGACCACAATT against DHX15, the median seed-adjusted z-score is 1.36 (active). Take CCUGGACCCUGAACUCACATT against LILRA4: the median seed-adjusted z-score was 0.109. For the sequence CAAAACAGACCGAAAGAAATT against DBX2, the median seed-adjusted z-score is 0.244.

For the sequence GCAUGCCCAUGAACAAAAATT against B3GNT1, the median seed-adjusted z-score was 0.0931. With GCAGAGACACCUUGAAGUATT against GAD1 the figure was 0.101; with CGGUUGAAGUGUAGGGAGATT against TCEA1, 0.
